Most compounds without a hit are left out; they make up all but 18% or so of the library.
DT40 TDP1 CPT = qHTS for Inhibitors of human tyrosyl-DNA phosphodiesterase 1 (TDP1): qHTS in cells in presence of CPT. chicken DT40 Tdp1-/-;hTDP1 cells + 20 nM CPT, ATP luminescence, 48 h. Potency, µM (highest dose often 46.2 µM), hits mostly inhibitors. 12% of 420,000 active. AID 686979, 2013; also: nearly all actives have a fitted effect of over 55% in size
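Chicken DT40 Tdp1-/- cells stably complemented with human TDP1 were seeded at 400 cells/well in medium containing 20 nM camptothecin, exposed to pin-transferred compounds, and grown at 37 °C for at least 48 hr. Viability was read as ATP luminescence.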
TDP1 cell noCPT = qHTS for Inhibitors of human tyrosyl-DNA phosphodiesterase 1 (TDP1): qHTS in cells in absence of CPT. DT40 Tdp1-/- hTDP1 cells, no CPT, ATP luminescence, 48 h. Potency, µM (top dose mostly 46.2 µM), hits mostly inhibitors. 15% of 420,000 active. AID 686978, 2013; also: nearly all actives have a fitted effect of over 55% in size
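DT40 Tdp1-/-;hTDP1 cells, no CPT (DMSO vehicle only), 400 cells/well; compounds pin-transferred; ≥48 hr, 37 °C; CellTiter-Glo 30 min RT dark, luminescence read.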
CtBP-E1A blk = qHTS Assay for Inhibitors of the CtBP/E1A Interaction; AlphaScreen GST-E1A/His-CtBP binding, 1536-well; hits give low values; activity change, % (test concentration not listed); AID 651724, 2012; 0.49% of 340,000 active; in the data active = activity change below about -65%; inconclusive = mostly about -30% to -63%
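Protein mix (5X: 125 nM each GST-E1A, His-CtBP) was incubated with pinned compound 2 h at 37 deg C in dark, in 50 mM Tris pH 8.0 buffer with 300 mM NaCl. Glutathione donor and nickel acceptor beads followed; AlphaScreen signal read after 1 h.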
Six1-Eya2 blk = qHTS Assay for Inhibitors of the Six1/Eya2 Interaction. activity change, % (no concentration beside the values). AlphaScreen GST-Six1/His-Eya2 binding, biochemical; hits give low values. 0.56% of 360,000 active. Homeobox protein SIX1 (Homo sapiens) + Protein phosphatase EYA2 (Homo sapiens), …; in the data active = activity change below about -65%; inconclusive = mostly about -30% to -63%
Target sequence (O00167 whole entry, looked up): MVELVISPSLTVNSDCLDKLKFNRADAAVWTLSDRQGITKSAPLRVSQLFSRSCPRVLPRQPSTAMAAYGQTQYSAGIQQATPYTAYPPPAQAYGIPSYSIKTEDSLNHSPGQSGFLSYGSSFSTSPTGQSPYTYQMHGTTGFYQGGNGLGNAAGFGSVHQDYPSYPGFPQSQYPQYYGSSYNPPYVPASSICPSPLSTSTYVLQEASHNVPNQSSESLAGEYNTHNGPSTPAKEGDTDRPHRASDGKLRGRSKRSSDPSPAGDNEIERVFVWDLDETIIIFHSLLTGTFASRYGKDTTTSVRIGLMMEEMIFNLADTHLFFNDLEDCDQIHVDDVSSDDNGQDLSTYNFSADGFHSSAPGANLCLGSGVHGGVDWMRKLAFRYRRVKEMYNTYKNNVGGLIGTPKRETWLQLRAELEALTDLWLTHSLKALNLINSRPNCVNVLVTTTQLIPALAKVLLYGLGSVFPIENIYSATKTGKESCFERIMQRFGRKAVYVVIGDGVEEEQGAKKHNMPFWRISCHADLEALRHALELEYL
Target sequence (Q15475 whole entry, looked up): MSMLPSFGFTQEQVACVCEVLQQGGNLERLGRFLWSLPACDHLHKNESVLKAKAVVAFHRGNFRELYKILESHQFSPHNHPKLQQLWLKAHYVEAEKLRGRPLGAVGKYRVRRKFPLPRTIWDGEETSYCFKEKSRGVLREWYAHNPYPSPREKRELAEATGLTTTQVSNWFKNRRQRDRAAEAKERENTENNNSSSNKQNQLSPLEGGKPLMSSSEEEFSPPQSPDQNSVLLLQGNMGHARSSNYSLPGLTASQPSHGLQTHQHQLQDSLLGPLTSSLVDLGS
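AlphaScreen luminescence read after one hour at 37 °C in darkness. Pin-transferred compounds met GST-Six1 and His-Eya2 protein (5X stock 250 nM/500 nM) plus glutathione donor and Ni-chelate acceptor beads (5X, 50 ug/mL).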
IL1B secr inh = qHTS for Inhibitors of Inflammasome Signaling: IL-1-beta AlphaLISA Primary Screen; THP-1 LPS/ATP IL-1B secretion, AlphaLISA, 16 h; hits give low values; activity change, % at 57.5 µM; 4.7% of 360,000 active; in the data active = activity change below about -50%; inconclusive = mostly about -30% to -49%
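THP-1 cells pretreated 1 hr with compounds (up to 57.5 uM final), then stimulated with LPS (250 ng/mL final) plus ATP (1.25 mM final); secreted IL-1B measured by AlphaLISA after 16 hr, decreased signal indicating inhibition.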
TDP1 inh = qHTS Assay for Inhibitors of Tyrosyl-DNA Phosphodiesterase (TDP1) | Tyrosyl-DNA phosphodiesterase 1 (Homo sapiens), Q9NUW8 | recombinant TDP1, AlphaScreen DNA substrate cleavage | Potency, µM (highest dose often 130 µM), hits mostly inhibitors | 0.28% of 350,000 active | AID 485290, 2010; also: nearly all actives have a fitted effect of over 40% in size
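Tdp1 1 nM final; 15 min RT w/ cpd; substrate 15 nM, 5 min; beads 10 ug/ml, 10 min; AlphaScreen read. Neg ctrl: no enzyme.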
Large screens that a line does not name were inactive. Unless noted, calls follow the shape of the dose curve; as a rule, active = well fitted curve in the direction sought with a large enough effect; inconclusive = small, poorly fitted or top-dose-only effect, or another doubt; inactive = no such curve, though single readings can be large; an effect the other way counts as inactive or inconclusive.

COCCNC(=O)c1ccc(-n2c(SCc3ccncc3)nc3ccccc3c2=O)cc1	IL1B secr inh -73
Cc1ccc(C(=O)c2c[nH]cc2-c2ccccc2)cc1	none
COc1cccc(C(=O)Nc2cc(-c3cn4cccnc4n3)ccc2C)c1OC	DT40 TDP1 CPT inconclusive, TDP1 cell noCPT 16µM (no result: CtBP-E1A blk, Six1-Eya2 blk, IL1B secr inh)
CCN(c1cccc(C)c1)c1ncnc2nc[nH]c12	none
COc1ccc(C2CC(C(F)(F)F)n3nc(C(=O)NCc4cn(C)nc4C)c(Cl)c3N2)cc1 (configuration not stated)	DT40 TDP1 CPT 13µM, TDP1 cell noCPT 10µM
CC(=O)N(C1=C(N)C(=O)c2ccccc2C1=O)C(C)C	DT40 TDP1 CPT inconclusive, TDP1 cell noCPT inconclusive
CNC(=O)c1cccc2cccc(Sc3ccccc3C(=O)O)c12	none
Cc1ccc2nc(NCc3ccccc3)c(C=NCc3ccccc3)c(=O)n2c1	none
COc1ccc(-c2[nH]c(-c3ccccc3)nc2SCC(=O)Nc2ccc3c(c2)OCO3)cc1	DT40 TDP1 CPT inconclusive, TDP1 cell noCPT 21µM (no result: CtBP-E1A blk, Six1-Eya2 blk, IL1B secr inh)
CCCc1nc2c3ccccc3ccn2c1CC(C)(C)C	DT40 TDP1 CPT 9.2µM, TDP1 cell noCPT 21µM (no result: TDP1 inh)
CC1CCCN(c2ccc(C(=O)Nc3ccc4c(c3)OCO4)cc2[N+](=O)[O-])C1 (configuration not stated)	DT40 TDP1 CPT inconclusive, TDP1 cell noCPT 21µM, CtBP-E1A blk inconclusive, Six1-Eya2 blk inconclusive, IL1B secr inh -66
O=C(Nc1nc2c(F)cc(F)cc2s1)c1ccc([N+](=O)[O-])o1	DT40 TDP1 CPT 14.6µM, TDP1 cell noCPT 10.3µM (no result: TDP1 inh)
CCOC(=O)c1cc2c(c(CCO)n1)[C@H](CCO)N(S(=O)C(C)(C)C)C2 (some centres not stated)	none (no result: TDP1 inh)
Cc1ccccc1NC(=O)C(NS(=O)(=O)c1ccc2c(c1)c(=O)n(C)c(=O)n2C)c1ccccc1 (configuration not stated)	DT40 TDP1 CPT inconclusive, TDP1 cell noCPT 16.4µM
CCOC(=O)COc1cccc2c(=O)n(CC(=O)NCc3ccc(F)cc3)ccc12	DT40 TDP1 CPT 0.581µM, TDP1 cell noCPT 0.517µM (no result: CtBP-E1A blk, TDP1 inh)
O=C(NC(=S)Nc1ccc2[nH]c(=O)[nH]c2c1)c1cc(Br)ccc1Cl	none
COc1ccc(Nc2nc(-c3cccc([N+](=O)[O-])c3)nc3ccccc23)c(OC)c1	DT40 TDP1 CPT inconclusive, TDP1 cell noCPT 18µM
CCCc1cc(=O)[nH]c(SCC(=O)Nc2ccc3ccccc3c2)n1	none
CC1(c2ccc3c(c2)OCCCO3)NC(=O)N(CC(=O)NCCc2ccc(F)cc2)C1=O (configuration not stated)	TDP1 cell noCPT inconclusive (no result: TDP1 inh)
O=C(O)c1cccc(NC(=S)N/N=C/c2cccnc2)c1	none
CCCN1C(=O)c2cc(C(=O)Nc3ccccc3C)ccc2C1Nc1ccccc1C (configuration not stated)	DT40 TDP1 CPT inconclusive, TDP1 cell noCPT inconclusive (no result: TDP1 inh)
Cc1ccc(NC(=O)Cc2c(Cl)cccc2Cl)cc1S(=O)(=O)N(C)C	DT40 TDP1 CPT inconclusive, TDP1 cell noCPT 16.4µM
O=c1[nH]cnc2c1ncn2[C@H]1C[C@H](O)[C@@H](CO)O1	DT40 TDP1 CPT 12.6µM, TDP1 cell noCPT inconclusive (no result: CtBP-E1A blk, Six1-Eya2 blk, IL1B secr inh)
Cn1cc(-c2ccccc2C(=O)O)c(=O)c2ccccc21	none (no result: TDP1 inh)
CCOC(=O)c1[nH]c2c(c1Cc1ccccc1OC)C(=O)CC(c1ccccc1)C2 (configuration not stated)	DT40 TDP1 CPT inconclusive, TDP1 cell noCPT inconclusive (no result: CtBP-E1A blk, Six1-Eya2 blk, IL1B secr inh)
Cc1cccc(/C=C/C(=O)c2ccc(N3CCOCC3)cc2)c1	none (no result: DT40 TDP1 CPT, TDP1 cell noCPT, CtBP-E1A blk, Six1-Eya2 blk, IL1B secr inh)
C#CCn1c(=NC(=O)c2ccc(S(=O)(=O)N3CCCc4ccccc43)cc2)sc2cc(S(N)(=O)=O)ccc21	DT40 TDP1 CPT 13µM, TDP1 cell noCPT 14.6µM
CC(C)Cn1c(N)c(C(=O)COC(=O)C2CCCCC2)c(=O)n(C)c1=O	DT40 TDP1 CPT 16.4µM, TDP1 cell noCPT 18.4µM
Cc1ccc(-n2c(C)nc3c(cnn3-c3ccc(F)cc3)c2=O)cc1	DT40 TDP1 CPT 18.4µM, TDP1 cell noCPT 14.6µM
COc1cc(CNC2CCCC2)cc(Cl)c1OCc1ccccc1Cl	DT40 TDP1 CPT 23µM, TDP1 cell noCPT 23µM, IL1B secr inh -94
CCOC(=O)C(C(=O)c1ccccc1)[C@H](CCc1ccccc1)NC(=O)OC (some centres not stated)	none (no result: DT40 TDP1 CPT, TDP1 cell noCPT, CtBP-E1A blk, Six1-Eya2 blk, IL1B secr inh)
Cc1nc(CN2CCCCC2)c(O)c(=O)[nH]1	none (no result: TDP1 inh)
O=C(NCc1cc(Br)cc(Br)c1OC(=O)c1ccccc1[N+](=O)[O-])c1ccccc1	DT40 TDP1 CPT inconclusive, TDP1 cell noCPT inconclusive, CtBP-E1A blk inconclusive, Six1-Eya2 blk -72
COc1cccc(CC(=O)NCC2Cc3cc(Cl)cc(-c4ncccn4)c3O2)c1 (configuration not stated)	DT40 TDP1 CPT inconclusive (no result: CtBP-E1A blk, Six1-Eya2 blk, IL1B secr inh, TDP1 inh)
COc1cc(/C=N/NC(=O)C23CC4CC(CC(C4)C2)C3)cc(Br)c1O	none
Cc1[nH]c2ccccc2c1/C=C/c1nc2ccccc2c(=O)n1-c1cccc([N+](=O)[O-])c1	DT40 TDP1 CPT inconclusive, TDP1 cell noCPT 18.4µM
CCOc1c(Br)cc(C(=O)OCC(=O)N2CCc3ccccc3C2)cc1OC	DT40 TDP1 CPT inconclusive, TDP1 cell noCPT 26µM

High-throughput results as filed in PubChem BioAssay.
